Data from the supplement of paper PMC3545927.
The list shows a part of the results. How many sequences the whole screen found active is unknown.

Target: furin, P09958
Test: furin cleavage Z-score vs untreated control; higher = more cleavage, active = 3.5 or more, inactive = 1 or less, 8 variable residues between constant flanks
Outline: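 The cleavage Z-score is the log read count relative to furin-free reactions, lowess-adjusted and scaled by median absolute deviation. Counts came from sequencing DNA released from bead-bound 8-mer peptide–cDNA fusions after digestion with purified furin for 7.5, 15 or 30 min.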
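Further: purified furin at 1:10 enzyme:substrate in 50 mM HEPES pH 7.5.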

Chain of furin, P09958 (P09958 whole entry): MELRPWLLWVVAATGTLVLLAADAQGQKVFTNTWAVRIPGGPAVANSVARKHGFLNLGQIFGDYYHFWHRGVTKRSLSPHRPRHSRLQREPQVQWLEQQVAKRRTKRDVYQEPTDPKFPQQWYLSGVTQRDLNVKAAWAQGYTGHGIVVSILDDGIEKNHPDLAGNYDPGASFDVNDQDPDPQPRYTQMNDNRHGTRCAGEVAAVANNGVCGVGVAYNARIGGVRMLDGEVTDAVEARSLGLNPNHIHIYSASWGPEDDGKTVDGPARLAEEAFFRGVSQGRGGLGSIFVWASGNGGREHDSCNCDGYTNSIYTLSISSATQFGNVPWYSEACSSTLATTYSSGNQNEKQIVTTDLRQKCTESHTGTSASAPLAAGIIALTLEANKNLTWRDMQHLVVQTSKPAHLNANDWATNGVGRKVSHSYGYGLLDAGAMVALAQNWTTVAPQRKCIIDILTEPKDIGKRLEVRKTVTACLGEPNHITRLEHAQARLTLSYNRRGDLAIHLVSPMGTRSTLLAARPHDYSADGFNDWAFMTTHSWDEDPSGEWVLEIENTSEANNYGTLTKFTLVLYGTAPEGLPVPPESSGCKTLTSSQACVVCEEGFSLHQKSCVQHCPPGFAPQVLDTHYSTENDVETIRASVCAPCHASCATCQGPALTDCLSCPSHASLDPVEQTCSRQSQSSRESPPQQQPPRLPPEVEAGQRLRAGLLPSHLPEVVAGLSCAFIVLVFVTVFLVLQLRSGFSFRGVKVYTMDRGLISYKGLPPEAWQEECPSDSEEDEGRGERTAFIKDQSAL

Sequence | furin cleavage Z-score (7.5 min) | furin cleavage Z-score (15 min) | furin cleavage Z-score (30 min)
CATTPCSGDWAGNASASA [HC1911] | 1.59 | -1.02 (inactive) | 0.621 (inactive)
CAEVGTSTWVAGNASASA [HC2196] | 0.089 (inactive) | 1.37 | 0.992 (inactive)
CAEVVTSTWSAGNASASA [HC2257] | 0.148 (inactive) | -0.0297 (inactive) | 0.967 (inactive)
CASTPCSEHLAGNASASA [HC2532] | 1.63 | 0.136 (inactive) | -0.509 (inactive)
CAVEFLVQAWAGNASASA [HC1471] | -1.03 (inactive) | -0.538 (inactive) | 0.302 (inactive)
CALEDNVTPIAGNASASA [HC1434] | -0.871 (inactive) | -0.336 (inactive) | -2.15 (inactive)
CAADLEVVTSAGNASASA [HC986] | 0.0893 (inactive) | -0.606 (inactive) | -0.099 (inactive)
CARPSRPWRDAGNASASA [FS-1479] | -0.109 (inactive) | 1.22 | 0.811 (inactive)
CATSSRSARKAGNASASA [FS-1617] | -0.831 (inactive) | 2.68 | 0.36 (inactive)
CATSSRRKRDAGNASASA [FS-630] | 11 (active) | 10.2 (active) | 7.47 (active)
CATSNSLKRDAGNASASA [FS-885] | -0.606 (inactive) | 0.0826 (inactive) | -0.0438 (inactive)
CARPSRQIHKAGNASASA [FS-2286] | 1.18 | -0.223 (inactive) | 1.59
CARPSRVARDAGNASASA [FS-1565] | 13.5 (active) | 13.3 (active) | 9.92 (active)
CAYDSMKKRDAGNASASA [FS-389] | 0.389 (inactive) | 0.234 (inactive) | 0.576 (inactive)
CAIITRWKRDAGNASASA [FS-1013] | 11.5 (active) | 11.3 (active) | 8.16 (active)
CAQYLAGLSTAGNASASA [HC1047] | -0.145 (inactive) | 1 | 1.23
CARKKKAWIYAGNASASA [FS-2559] | 0.615 (inactive) | -1.67 (inactive) | -1.6 (inactive)
CAVGCCSMSYAGNASASA [HC2016] | -0.196 (inactive) | -0.437 (inactive) | 1.21
CAQSPRSFQKAGNASASA [TR4] | -0.296 (inactive) | -2.07 (inactive) | -0.29 (inactive)
CALMGYIPLVAGNASASA [HC227] | 0.341 (inactive) | 2.34 | -0.327 (inactive)
CAMEICSQHLAGNASASA [HC1704] | 0.947 (inactive) | 2.02 | 0.46 (inactive)
CARAERRPRRAGNASASA [FS-1059] | 8.38 (active) | 9.79 (active) | 8.17 (active)

Sequence | furin cleavage Z-score (7.5 min) | furin cleavage Z-score (15 min) | furin cleavage Z-score (30 min)
CARAERAARFAGNASASA [FS-185] | 0.624 (inactive) | 2.79 | 2.55
CARRHRKKKRAGNASASA [FS-918] | 0.00638 (inactive) | 0.147 (inactive) | 0.539 (inactive)
CARRHRTYRWAGNASASA [FS-864] | 7.43 (active) | 9.85 (active) | 11.3 (active)
CARRHRRPRRAGNASASA [FS-1074] | 5.28 (active) | 6.77 (active) | 6.21 (active)
CAKEVKAAASAGNASASA [HC1405] | 0.037 (inactive) | -0.691 (inactive) | 0.852 (inactive)
CAKYLFNWAVAGNASASA [HC1632] | -0.0484 (inactive) | 0.619 (inactive) | 0.965 (inactive)
CASSECTTPCAGNASASA [HC1143] | -0.401 (inactive) | 1.52 | 0.461 (inactive)
CATVCCSMSYAGNASASA [HC1998] | 0.937 (inactive) | 0.131 (inactive) | 0.837 (inactive)
CAGAGLAGAAAGNASASA [HC1076] | -0.496 (inactive) | -0.493 (inactive) | -0.847 (inactive)
CAHHSPLKRSAGNASASA [FS-30] | -0.21 (inactive) | 0.983 (inactive) | 1.29
CATIKRSVISAGNASASA [FS-2853] | 0.545 (inactive) | 0.855 (inactive) | -1.24 (inactive)
CAAVARLKRSAGNASASA [FS-218] | 12.9 (active) | 11 (active) | 9 (active)
CATIKRLKRSAGNASASA [FS-97] | 11.2 (active) | 11.4 (active) | 9.36 (active)
CAEDPCHRPSAGNASASA [HC2331] | -1.74 (inactive) | -0.655 (inactive) | 0.261 (inactive)
CAGAVQWMNRAGNASASA [HC1116] | 0.142 (inactive) | 1.71 | -0.148 (inactive)
CAKLNRRSRKAGNASASA [FS-810] | 4.08 (active) | 6.18 (active) | 5.19 (active)
CAKLNRKYRSAGNASASA [FS-1132] | 9.69 (active) | 8.1 (active) | 6.59 (active)
CAHQRRKYRSAGNASASA [FS-796] | 4.89 (active) | 5.12 (active) | 6.05 (active)
CAEAIYQCCDAGNASASA [HC1489] | 1.16 | 0.588 (inactive) | 0.702 (inactive)
CATIFKIRMYAGNASASA [HC473] | -0.151 (inactive) | 0.348 (inactive) | -1.46 (inactive)
CAGKFRYRRVAGNASASA [FS-242] | 9.76 (active) | 11.9 (active) | 8.82 (active)
CASLCRYRRVAGNASASA [FS-1657] | 7.05 (active) | 6.79 (active) | 8.55 (active)
